Structures are written as SMILES. The panel holds about 83,000 compounds, 20% with a hit somewhere; the sample as a whole holds those more often.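 Interpretation: 100, growth as untreated; towards 0, rising growth inhibition; 0, no net growth; 0 to -100, cell death. Compounds scoring below 10 were considered active.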 Values without a mark were called inactive. Activity calls are given as the source filed them.

Assay in all cases: NCI-60 one-dose screen, 48 h (100 = growth as untreated, 0 = no growth, -100 = all killed)
Common to all, as to conditions: 10 µM unless noted

Test [1] concerns HCT-15 colon.
Test [2] relates to HT29 colon.
Test [3] relates to SNB-75 CNS.
For test [4], the system named is SNB-19 CNS.
In test [5] the test system is U251 CNS.
Test [6] deals with PC-3 prostate.
The test system of test [7] is SK-MEL-5 melanoma.
Test [8] has as its system UACC-62 melanoma.
The subject of test [9] is LOX IMVI melanoma.
Test [10] concerns SK-MEL-28 melanoma.

Turning to `CCOC(=O)NC(Cc1ccccc1)c1ccccc1` (configuration not stated), the growth in test [1] was 106%; in test [2], 97.5%; in [3], 100%; in [4], 104%; in test [5], 99.9%; in test [6] it was 94.7%. The growth in test [7] was 104%; in test [8], 97.5%; in test [9], 94.9%; in test [10], 115%.

As to `COc1ccccc1N1CCN(CCCOc2ccc(C(=O)/C=C3/C(=O)Nc4ccccc43)cc2)CC1`, the growth in test [1] is 74.7%; in test [2], 25.8%; in test [3], 85.1%; in [4], 84.6%; in test [5], 64.1%; in test [6], 40.9%. Moreover, the growth in test [7] is -36.1% (active); in test [9], 55.5%; in [10], 86.1%.

Consider `CC[C@]12C=CCN3CC[C@@]4(c5cc(NC(=O)CCC(=O)O[C@H]6CC[C@H]7[C@@H]8CC[C@H]9CC(=O)CC[C@]9(C)[C@H]8CC[C@]67C)c(OC)cc5N(C)[C@H]4[C@@](O)(C(=O)OC)[C@@H]1OC(C)=O)[C@@H]32`, for which the growth is 58.2% in [1]; 39% in [2]; 57.1% in test [3]; 84.7% in [4]; 64.3% in test [5]; 47.7% in test [6]. Also, the values for the growth in [7], in test [9] and in [10] were 54.4%, 78.1% and 92.5%, respectively.

Consider `O=CN1N=C(c2ccc(Cl)cc2)CC1c1cccc(Nc2ccnc3cc(C(F)(F)F)ccc23)c1` (configuration not stated), for which the growth in [1] is 71.2%; in test [2], 58.5%; in [3], 74.9%; in test [4] it was 70.6%; in test [5], 64.1%; in [6], 48.9%. Moreover, the growth in [7] was 1.24% (active); in [9] it was 51.5%; in test [10] it was 90.8%.

Regarding `CCCCOc1nc2ccc(C)cc2cc1/C=C/C(=O)/C=C/c1ccc2c(c1)OCO2`, the growth in [1] was 97.8%; in test [2], 63.6%; in test [3] it was 97.1%; in test [4], 92.9%; in test [5], 48.4%; in [6] it was 72.4%. The results for the growth in [7], in test [9] and in test [10] were 77.6%, 77.3% and 109%, respectively.

Consider `OCCNc1nc(NCCO)nc(Nc2ccc(C3=NN(c4cc(Cl)cc(Cl)c4)C(c4ccccc4)C3)cc2)n1` (configuration not stated), for which the growth was 27.5% in [1]; 9.1% (active) in test [2]; 52.5% in [3]; 58.7% in test [4]; 27.2% in test [5]; 24.5% in test [6]. Moreover, the growth in test [7] was 51.7%; in [9], -36.9% (active); in test [10], 49.9%.

As for `N#CC1(C#N)C2=C(CCCC2)NC(c2c(F)cccc2Cl)C1(C#N)C#N` (configuration not stated), the growth is 66.9% in test [1]; 17.3% in test [2]; 51.1% in [3]; 69.2% in [4]; 60.7% in [5]; 72.1% in test [6]. In addition, the growth in [7] is 63.9%; in test [9], 53.4%; in test [10], 65.8%.

As for `COc1cc(NC(=O)Nc2cnc(Nc3ccc(N4CCOCC4)cc3)nc2Oc2ccc(C(F)(F)F)cc2)cc(OC)c1`, the growth is 103% in test [1]; 95.5% in [2]; 84.4% in test [3]; 99.5% in [4]; 97.3% in test [5]; 93.3% in test [6]. The growth was 101% in [7], 95.6% in test [9] and 116% in [10].

Take `CCOC(=O)C1CCN(S(=O)(=O)/N=C2/NC(=O)NC2=C(Cl)Cl)CC1`: the growth is -72.6% (active) in [1]; -61.6% (active) in test [2]; 55.5% in [3]; 16.8% in [4]; -86.7% (active) in test [5]; 17.7% in test [6]. For the same molecule, the results for the growth in test [7], in test [9] and in test [10] were 14.1%, -65% (active) and -8.67% (active), respectively.

As to `COc1cc(C(=O)N2CCN(c3ccccc3OC)CC2)c(NC(=O)c2cnccn2)cc1OCc1ccccc1`, the growth is 81.9% in test [1]; 106% in test [2]; 102% in test [3]; 85.9% in [4]; 83.2% in test [5]; 70.9% in test [6]. Further, the growth was 78.4% in test [7], 75.5% in [9] and 132% in [10].

Turning to `COc1ccc2nc(-c3ccc(OC)c(OC)c3)cc(-c3nnc(SCC(=O)Nc4ccc(/C(C)=N\O)cc4)n3-c3ccccc3)c2c1`, the growth was 76.2% in test [1]; 89.2% in test [2]; 77.3% in test [3]; 84.3% in test [4]; 78.3% in test [5]; 60.7% in test [6]. Besides, the results for the growth in [7], in test [9] and in test [10] were 71.7%, -28.1% (active) and 111%, respectively.

Consider `O=C(Nc1ccccc1)NS(=O)(=O)c1c[nH]c(=S)[nH]c1=O`, for which the growth is 109% in test [1]; 73.7% in test [2]; 89.2% in test [3]; 106% in [4]; 93.3% in test [5]; 100% in test [6]. The results for the growth in [7], in test [9] and in test [10] were 104%, 92.4% and 116%, respectively.

Consider `NC[C@@H]1CCN(c2cc3c(cc2F)c(=O)n(N)c(=O)n3Cc2ccc(-c3ccccc3)cc2)C1`, for which the growth is 50.1% in test [1]; 30.4% in [2]; 77.9% in test [3]; 102% in test [4]; 64.5% in [5]; 71.4% in test [6]. The growth in [7] was 72.4%; in test [9], 78.9%; in test [10] it was 113%.

As to `CCOC(=O)c1c(C)nc2c(c1N)CC(=O)N2CCc1ccccc1`, the growth is 17.2% in test [1]; 6.02% (active) in test [2]; 80.1% in test [3]; 22.4% in test [4]; 31.8% in test [5]; 17.3% in [6]. Moreover, the results for the growth in test [7], in [9] and in test [10] were 3.27% (active), 9.25% (active) and 39.9%, respectively.

On to `COc1ccc(Cl)c([N+](=O)[O-])c1`, for which the growth in [1] was 103%; in test [2] it was 107%; in test [3], 98.2%; in test [4] it was 103%; in test [5], 106%; in test [6], 105%. For the same molecule, the growth in test [7] is 99.2%; in test [9], 97.2%; in test [10], 106%.

In the case of `Nc1c(C(=O)Nc2ccccc2Cl)sc2nc3c(cc12)CN(Cc1ccccc1)CC3`, the growth in test [1] is 95.7%; in test [2], 101%; in test [3], 113%; in [4], 109%; in test [5] it was 114%; in [6] it was 104%. For the same molecule, the growth in test [7] is 97.7%; in test [9], 99.7%; in [10], 102%.

For `COC(=O)CCc1n(Cc2ccc3ccccc3c2)c2ccccc2[n+]1Cc1ccc2ccccc2c1`, the growth in [1] is 79.1%; in test [2], -25.5% (active); in test [3], -8.15% (active); in test [4] it was 16%; in [5], 8.5% (active); in test [7] it was -92.9% (active). In addition, the growth in test [8] was -54% (active); in [9], -59.3% (active); in test [10], 4.8% (active).

For the molecule `O=C(O)c1cc(N=Nc2ccc(-c3ccc(N=Nc4c(S(=O)(=O)O)cc5ccc(Nc6ccccc6)cc5c4O)cc3)cc2)ccc1O`, the growth in test [1] is 100%; in test [2] it was 99.9%; in test [3], 85.2%; in test [4], 102%; in [5], 103%; in test [6] it was 96.4%. Further, the growth was 106% in test [7], 95.6% in test [9] and 107% in test [10].

Turning to `Cc1nnc(/N=C2\NC(=O)/C(=C/c3ccsc3)S2)s1`, the growth is 88% in test [1]; 90.6% in test [2]; 74.3% in test [3]; 100% in test [4]; 94.6% in test [5]; 89.6% in test [6]. Also, the growth in test [7] was 98.4%; in test [9], 87.7%; in test [10], 101%.

Take `CCOCc1cc(C(C)(C)C)ccc1O`: the growth in [1] was 104%; in test [2] it was 94.6%; in [3] it was 87.4%; in test [4] it was 98.3%; in test [5], 94%; in test [7], 99.5%. In addition, the growth in test [8] is 94.4%; in test [9], 96.5%; in test [10], 106%.

Turning to `COc1ccc(-c2cc(-c3nnc(SCC(=O)Nc4ccc(/C(C)=N\O)cc4)n3-c3ccccc3)c3cc(OC)ccc3n2)cc1`, the growth was 70% in test [1]; 79.8% in test [2]; 80.3% in test [3]; 77.9% in [4]; 78.1% in test [5]; 61.1% in test [6]. For the same molecule, the figures for the growth in [7], in test [9] and in [10] were 83.8%, -36.4% (active) and 95.4%, respectively.

Turning to `O=C1[C@@H](OS(=O)(=O)CC(F)(F)F)[C@H](c2ccc(F)cn2)N1c1cc2c3ccccc3ccc2c2ccccc12`, the growth is 61.9% in test [1]; 64.1% in [2]; 83.4% in [3]; 77.9% in test [4]; 69.2% in test [5]; 62.8% in [6]. In addition, the growth in test [7] was 67.2%; in test [8], 58.3%; in [9] it was 70.3%; in test [10], 79.7%.

Turning to `C#Cc1ccccc1NC(=O)c1sc2nc3c(cc2c1N)CCCCC3`, the growth in test [1] is 97.6%; in test [2], 81.3%; in test [3], 90.4%; in test [4] it was 109%; in [5], 99%; in test [6], 97.7%. Moreover, the growth is 97.2% in test [7], 95.8% in [9] and 111% in [10].

For the molecule `C/C(=N\NC(=O)c1ccncc1)c1ccc(N)cc1`, the growth was 103% in test [1]; 97.2% in test [2]; 88.8% in [3]; 94.6% in test [4]; 97.7% in test [5]; 85.8% in [6]. In addition, the figures for the growth in [7], in test [9] and in test [10] were 98.8%, 98% and 106%, respectively.

On to `CCN1CCC[C@H]1c1cc(O)c2c(c1OC)C[C@H]1C[C@H]3[C@H](N)C(=O)C(C(N)=O)=C(O)[C@@]3(O)C(=O)C1=C2O`, for which the growth in test [1] was 1.67% (active); in [2] it was -4.51% (active); in test [3], -4.69% (active); in test [4] it was -0.511% (active); in [5], -8.89% (active); in [6], 3.27% (active). In addition, the growth in test [7] was -46% (active); in test [9], -45.2% (active); in test [10], -10.6% (active).

(Values after PubChem BioAssay (NCI).)
